Assay results from PubChem BioAssay (NCI).
About 79,000 compounds went through this panel and 15% of them were active in at least one assay; those are over-represented in the sample as a whole. Values without a mark were called inactive. Activity calls are given as the source filed them. Cut-off read from the data, not from the text of the source: active = growth inhibition above about 70%; inactive = the rest.

Columns and labels:
[1] = NCI Yeast Anticancer Drug Screen. Data for the rad50 strain (AID 155);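 note: 0% = growth of vehicle-only cultures of the same strain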; details: S. cerevisiae rad50 strain growth inhibition, stronger effect = higher value
Outline: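 Compounds were tested on a yeast strain with an engineered DNA damage repair alteration; the reported value is growth inhibition normalised to vehicle treatment.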

[2] = NCI Yeast Anticancer Drug Screen. Data for the mec2-1 strain (AID 157); details: S. cerevisiae mec2-1 strain, stronger effect = higher value
Outline: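 Growth inhibition is read against vehicle-treated controls after compound exposure of the mec2-1 yeast strain, which is defective in DNA damage repair or cell cycle control.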

[3] = NCI Yeast Anticancer Drug Screen. Data for the sgs1 mgt1 strain (AID 161);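 note: 0% = growth of cultures given vehicle only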; details: S. cerevisiae sgs1 mgt1 strain, stronger effect = higher value
Outline: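 Yeast cells carrying a defined DNA-repair defect were exposed to test compounds. Growth inhibition was measured relative to vehicle-treated controls.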

[4] = NCI Yeast Anticancer Drug Screen. Data for the cln2 rad14 strain (AID 165);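 note: 0% = growth equal to vehicle treated cultures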; details: S. cerevisiae cln2 rad14 strain, stronger effect = higher value
Outline: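 Growth inhibition, relative to vehicle-treated controls, is the read-out. The test organism is a yeast strain with defined genetic alterations, cln2 rad14.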

[5] = NCI Yeast Anticancer Drug Screen. Data for the bub3 strain (AID 167); details: S. cerevisiae bub3 mutant strain, stronger effect = higher value
Outline: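 Growth of a checkpoint-deficient yeast mutant is measured after compound exposure. Values represent inhibition relative to vehicle.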

[6] = NCI Yeast Anticancer Drug Screen. Data for the mlh1 rad18 strain (AID 175); details: S. cerevisiae mlh1 rad18 strain growth inhibition, stronger effect = higher value
Outline: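 Cells of a genetically altered yeast strain, deficient in DNA damage repair, were treated with compound. Their growth was then compared with that of vehicle-treated cultures to give inhibition.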

[7] = at 5.0 µM (retest, dose inferred, filed as 0.5)
[8] = at 50.0 µM (retest, dose inferred, filed as 5.0)

Structure (SMILES)	growth inhibition [1, 7]	growth inhibition [1, 8]	growth inhibition ([1]; at 50.0 µM)	growth inhibition [2, 7]	growth inhibition [2, 8]	growth inhibition ([2]; at 50.0 µM)	growth inhibition [3, 7]	growth inhibition [3, 8]	growth inhibition ([3]; at 50.0 µM)	growth inhibition [4, 7]	growth inhibition [4, 8]	growth inhibition ([4]; at 50.0 µM)	growth inhibition [5, 7]	growth inhibition [5, 8]	growth inhibition ([5]; at 50.0 µM)	growth inhibition [6, 7]	growth inhibition [6, 8]	growth inhibition ([6]; at 50.0 µM)
CCCCCCCCCCCCNC(=O)C[n+]1cccc(C(=O)N(C)C)c1	-5%	33%	68.3%	-24%	-13%	58%	-17%	46%	91.4% (active)	-15%	13%	24.6%	-9%	21%	3.35%	7%	44%	53.4%
COc1ccc(C2SC(N)=Nc3c2c(C)nn3C(=O)c2ccccc2O)cc1OC (configuration not stated)	-9%	74% (active)	53.3%	-15%	81% (active)	35.2%	-8%	70% (active)	75.3% (active)	-20%	24%	-19%	-19%	31%	74.3% (active)	1%	91% (active)	65.5%
COC(=O)c1cc(-c2ccc([N+](=O)[O-])cc2)c2c(=O)n(-c3ccccc3)[nH]c2n1	0%	84% (active)	89.8% (active)	-1%	75% (active)	91.1% (active)	-1%	85% (active)	61.1%	-3%	77% (active)	42.4%	-3%	83% (active)	50.2%	-3%	86% (active)	92.2% (active)
CC(CN(C)C)C(=O)/C=C/c1ccc(C(C)C)cc1 (configuration not stated)	3%	89% (active)	93.2% (active)	6%	75% (active)	37.3%	9%	93% (active)	97.2% (active)	11%	26%	25.8%	0%	81% (active)	69%	-1%	94% (active)	91.4% (active)
S=C(Nc1ccc(N=Nc2ccccc2)cc1)SCc1ccccc1	1%	16%	63.3%	3%	25%	97.7% (active)	4%	28%	95.6% (active)	3%	8%	89.6% (active)	-1%	11%	98.5% (active)	-6%	59%	96% (active)
O=C(O)c1cccc2c1Oc1c(cccc1C(=O)O)S2	3%	1%	98.3% (active)	0%	9%	98.2% (active)	0%	3%	98.3% (active)	2%	6%	98.2% (active)	1%	1%	98.8% (active)	2%	-2%	98.5% (active)
N#CC1CCCC(Cc2ccccc2)(c2ccccc2)C1=O (configuration not stated)	-4%	93% (active)	98.8% (active)	-3%	95% (active)	98.1% (active)	-2%	95% (active)	98.3% (active)	-1%	70% (active)	95% (active)	10%	96% (active)	98.7% (active)	-6%	96% (active)	97.6% (active)
O=C1NC(=S)S/C1=C\c1ccc(F)cc1	-4%	6%	76% (active)	7%	15%	85.7% (active)	2%	22%	74.1% (active)	-9%	1%	64.8%	-2%	0%	57%	-4%	4%	80.3% (active)
CN(Cc1ccccc1)CC(O)c1cc(-c2ccc(Cl)cc2)nc2ccccc12 (configuration not stated)	-1%	99% (active)	98.8% (active)	2%	100% (active)	98.5% (active)	24%	100% (active)	99.2% (active)	1%	99% (active)	98.4% (active)	7%	99% (active)	98% (active)	10%	99% (active)	98.3% (active)
